Compound activity deposited in PubChem BioAssay by National Center for Advancing Translational Sciences (NCATS).
Cruzain Triton – inhibitors of Trypanosoma cruzi cruzain with detergent; P25779; purified cruzain, Z-FR-AMC fluorescence, 0.01% Triton; Potency, µM, without a hit: max response, negative = inhibition, hits mostly inhibitors; 200,000 compounds, 0.43% hits; AID 1478;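 also: plate controls were neutral wells for no effect and buffer without enzyme for full effect; nearly all actives have a fitted effect of over 40% in size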
Target sequence (P25779 123-467 limits assumed): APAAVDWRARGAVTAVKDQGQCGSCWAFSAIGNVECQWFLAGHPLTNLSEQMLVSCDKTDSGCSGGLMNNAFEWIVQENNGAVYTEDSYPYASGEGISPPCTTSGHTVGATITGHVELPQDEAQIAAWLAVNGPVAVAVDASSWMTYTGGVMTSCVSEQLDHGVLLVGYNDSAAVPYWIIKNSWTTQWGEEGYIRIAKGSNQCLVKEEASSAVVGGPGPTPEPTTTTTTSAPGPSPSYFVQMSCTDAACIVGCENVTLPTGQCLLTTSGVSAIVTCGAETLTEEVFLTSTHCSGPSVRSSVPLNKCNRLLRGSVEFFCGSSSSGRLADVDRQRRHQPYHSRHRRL
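15 min RT preincubation of 1.5 nM cruzain with compound, then 2 uM Z-FR-AMC added; kinetic AMC fluorescence, 60 s delta. Triton X-100 0.01%, pH 5.5.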
Cruzain inh noDet – inhibitors of Trypanosoma cruzi cruzain without detergent | P25779 | purified cruzain, Z-FR-AMC fluorescence, no detergent | Potency, µM, for the others: max response, negative = inhibition, most hits filed as inhibitors | 200,000 compounds, 2.3% hits | AID 1476;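 also: plate controls were enzyme without inhibitor for no effect and buffer without enzyme for full effect; nearly all actives have a fitted effect of over 40% in size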
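Purified cruzain at 1.5 nM, pre-incubated 15 min with compound at room temperature in 100 mM sodium acetate pH 5.5, 5 mM DTT, 0.00005% Triton X-100. Reaction started with 2 uM Z-FR-AMC; AMC fluorescence increase over 60 s gives rate.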
Starred values were filed as active, the others as inactive. Rows were chosen to be rich in hits. Some 2.5% of all compounds tested hit in one or more screens of this group. Calls follow the shape of the dose curve; as a rule, active = well fitted curve in the direction sought with a large enough effect; inconclusive = small, poorly fitted or top-dose-only effect, or another doubt; inactive = no such curve, though single readings can be large; an effect the other way counts as inactive or inconclusive. Potency is read from the fitted curve at half-maximal effect.

O=C(C(Cc1ccccc1)N1C(=O)C2C3C=CC(C3)C2C1=O)N1CCCCCC1 (stereo unspecified) was read as Cruzain Triton -0.5% and Cruzain inh noDet 15.9%.
Screening COC(=O)c1ccccc1NC(=O)c1ccc(-c2ccc(Br)cc2)o1 returned Cruzain Triton -12.9% and Cruzain inh noDet 7.94µM*.
`COc1ccc(CN2C(=O)Cc3c2nc(N)c2c(N)nc(N4CCCCC4)c(C#N)c32)cc1` gave Cruzain Triton -9.4% and Cruzain inh noDet 6.31µM*.
Screening CCc1ccc(S(=O)(=O)c2cnc(SCC(=O)Nc3ccc(OC)cc3OC)[nH]c2=O)cc1 returned Cruzain Triton -22.1% and Cruzain inh noDet 15.9%.
For COc1ccc(C)cc1NC(=O)C(OC(=O)c1ccc(Cl)c(S(=O)(=O)N(C)c2ccccc2)c1)c1ccccc1 (stereo unspecified) the results were Cruzain Triton 2.7% and Cruzain inh noDet 10µM*.
Screening C=CCn1cc(/C=N\NC(=O)c2cc3c(ccc4ccccc43)o2)c2ccccc21 returned Cruzain Triton -0.3% and Cruzain inh noDet 15.8µM*.
Screening C=CCSc1nnc(NC(=O)COc2ccc3ccccc3c2)s1 returned Cruzain Triton 4.3% and Cruzain inh noDet 12.6µM*.
`Cc1ccc(-c2nc3nc(C)cc(Nc4ccccc4O)n3n2)cc1` gave Cruzain Triton -1.8% and Cruzain inh noDet -9.7%.
CC(=O)Nc1nnc(-c2ccc3c(c2)CCCC3)o1 was read as Cruzain Triton -1.8% and Cruzain inh noDet -10.0%.
Screening Cc1ccc(C)c(NC(c2ccccc2)c2nnc(-c3ccccc3F)o2)c1 (stereo unspecified) returned Cruzain Triton -1.9% and Cruzain inh noDet 3.7%.
For Cc1ccc(NC(=S)NC(NC(=O)c2ccccc2)C(Cl)(Cl)Cl)c(C)c1 (stereo unspecified) the results were Cruzain Triton -9.4% and Cruzain inh noDet 5.8%.
COc1ccccc1NC(=O)Cn1c(=O)n(Cc2nc(C)no2)c(=O)c2cc3c(cc21)OCO3 was read as Cruzain Triton -2.7% and Cruzain inh noDet -5.5%.
`O=C(NCc1cccnc1)[C@@H]1[C@@H](C(=O)O)[C@H]2CC[C@@H]1O2` gave Cruzain Triton 1.5% and Cruzain inh noDet -7.6%.
For CN(C)c1ncc2nc(-c3cc(F)cc(F)c3)c(=O)n(C3CC3)c2n1 the results were Cruzain Triton 2.7% and Cruzain inh noDet 14.0%.
For CCOC(=O)c1cc(-c2ccc(N)cc2)sc1N the results were Cruzain Triton -16.8% and Cruzain inh noDet 31.6µM*.
CSc1cccc(NC(=O)C2CCN(S(C)(=O)=O)CC2)c1 was read as Cruzain Triton 9.6% and Cruzain inh noDet 0.5%.
Screening CO[C@@H]1/C=C\O[C@@]2(C)Oc3c(C)c(O)c4c(c3C2=O)C(=N[C@H]2CC[C@H](O)O[C@@H]2C)C=C(NC(=O)/C(C)=C\C(=O)[C@@H]2C[C@@H]2[C@@H](O)[C@H](C)[C@@H](O)[C@H](C)[C@H](OC(C)=O)[C@@H]1C)C4=O returned Cruzain Triton 0.9% and Cruzain inh noDet 5.4%.
Screening CC(=O)N1CCOc2cc(S(=O)(=O)NCc3ccccc3Cl)c(C)cc21 returned Cruzain Triton -0.9% and Cruzain inh noDet 11.2%.
Screening CCOc1ccc2nc(N3CCCCCC3)sc2c1 returned Cruzain Triton -1.3% and Cruzain inh noDet -6.2%.
Screening COc1nc(OC/C(N)=N/O)nc(N2CCOCC2)n1 returned Cruzain Triton 2.6% and Cruzain inh noDet 6.7%.
Cc1ccccc1Cn1c(C)c(CNCc2ccccc2)c(C(=O)O)c1C was read as Cruzain Triton -0.5% and Cruzain inh noDet -2.6%.
Screening COC(=O)c1sccc1NC(=O)c1cc(-c2cccc(C)c2)nc2ccccc12 returned Cruzain Triton 0.0% and Cruzain inh noDet 10µM*.
Screening COc1ccc(OC)c(S(=O)(=O)N2Cc3ccccc3CC2C(=O)Nc2ccc(C(C)=O)cc2)c1 (stereo unspecified) returned Cruzain Triton -5.2% and Cruzain inh noDet -17.2%.
CCCOc1ccccc1N/C(=N/c1nc(C)cc(C)n1)NC(=O)Nc1ccc(Cl)cc1 was read as Cruzain Triton 4.8% and Cruzain inh noDet 7.94µM*.
Cc1ccc(C)c(CSc2nc3ccncc3n2CC(=O)Nc2ccc(N(C)C)cc2)c1 was read as Cruzain Triton -8.9% and Cruzain inh noDet -29.8%.
Cc1ccc(N2CCN(S(=O)(=O)c3ccc(Cl)c4ccccc34)CC2)c(C)c1 was read as Cruzain Triton -1.3% and Cruzain inh noDet 10µM*.
`O=S(=O)(c1ccc(F)cc1)N1CCn2c(nc3ccccc32)C1` gave Cruzain Triton 17.8µM* and Cruzain inh noDet 5.01µM*.
For COc1ccccc1NC(=O)C1=C(C)NC(SCC(=O)c2ccc(C)cc2)=C(C#N)C1c1ccco1 (stereo unspecified) the results were Cruzain Triton -9.9% and Cruzain inh noDet 12.6µM*.
Screening CSc1nc2c(c(C(F)(F)F)n1)CC(C)CC2 (stereo unspecified) returned Cruzain Triton 3.3% and Cruzain inh noDet -6.1%.
`CC1(C)CC(=O)c2cc(C(=O)Nc3ccc(Cl)cc3)c(=O)[nH]c2C1` gave Cruzain Triton -2.1% and Cruzain inh noDet 10.8%.
For COC(=O)[C@@H]1[C@@H]2C[C@H]3c4[nH]c5ccccc5c4CCN3C[C@@H]2CC[C@@H]1O the results were Cruzain Triton -0.5% and Cruzain inh noDet 0.6%.
Cc1cc(-c2csc(N)n2)c(C)n1-c1ccc(Cl)c(Cl)c1 was read as Cruzain Triton -8.1% and Cruzain inh noDet 12.6µM*.
Screening C[Si](C)(c1ccc(C(=O)O)cc1)c1ccc(C(=O)O)cc1 returned Cruzain Triton 3.6% and Cruzain inh noDet -5.7%.
For COc1ccc(-c2nc(-c3ccccc3)nc(Cl)c2C#N)cc1 the results were Cruzain Triton 6.0% and Cruzain inh noDet -0.5%.
Cc1ccc(N=C2NC(=O)/C(=C/c3cn(C)c4ccccc34)S2)cc1C was read as Cruzain Triton -4.6% and Cruzain inh noDet 12.6µM*.
For Cc1ccc(N2C(=O)CS(=O)(=O)C23C(=O)N(Cc2ccccc2F)c2ccccc23)cc1Cl (stereo unspecified) the results were Cruzain Triton -4.6% and Cruzain inh noDet 1.26µM*.
Screening O=[N+]([O-])c1ccc(C2Nc3cccc4cccc(c34)N2)cc1 returned Cruzain Triton -0.8% and Cruzain inh noDet inconclusive.
Cc1ccc2[nH]c(C)cc(=O)c2c1 was read as Cruzain Triton -2.1% and Cruzain inh noDet -0.2%.
Screening COc1ccc(-c2cc(C(=O)Nc3sc4c(c3C#N)CCCC4)c3ccccc3n2)cc1 returned Cruzain Triton -4.6% and Cruzain inh noDet 7.94µM*.
Cn1c(=O)c2cc(S(=O)(=O)NC(Cc3ccccc3)C(=O)NCc3ccco3)ccc2n(C)c1=O (stereo unspecified) was read as Cruzain Triton 20µM* and Cruzain inh noDet 15.8µM*.
`O=C(Nc1ccc(S(=O)(=O)N2CCOCC2)cc1)c1ccc(CN2CCc3ccccc3C2)cc1` gave Cruzain Triton 5.3% and Cruzain inh noDet 6.0%.
For O=C(NCCc1ccccc1)c1ccc(Cl)c([N+](=O)[O-])c1 the results were Cruzain Triton -7.1% and Cruzain inh noDet -20.0%.
O=C(CCc1nnc2n(Cc3ccccc3Cl)c(=O)c3ccccc3n12)Nc1ccc(F)cc1 was read as Cruzain Triton -1.0% and Cruzain inh noDet 9.6%.
`Cc1c(C2=CCN(S(=O)(=O)c3ccc(Br)cc3)CC2)c2ccccc2n1C` gave Cruzain Triton -2.4% and Cruzain inh noDet 10µM*.
`COc1ccc2c(c1)[N+](=O)C(/C(C)=N/NC(N)=S)=C(C)[N+]2=O` gave Cruzain Triton -7.1% and Cruzain inh noDet -1.5%.
`COc1ccccc1[C@@H]1C(c2ccc(F)cc2)=NN(c2ccccc2)[C@H]1C(=O)N1CCOC1=O` gave Cruzain Triton -9.7% and Cruzain inh noDet inconclusive.
O=C1C2C3C=CC(C4CC34)C2C(=O)N1/N=C/c1ccc([N+](=O)[O-])s1 (stereo unspecified) was read as Cruzain Triton -1.8% and Cruzain inh noDet -1.1%.
